Experimental data taken from PubChem BioAssay (Tox21).
Where “and” joins values, the source holds several entries; their conditions need not be identical. Equal values may be shown once. Inconclusive results are not listed. Unmarked numbers belong to inactive results. Calls of active or inactive are those of the source. Calls come from the whole dose curve; as a rule, active = well fitted activation curve with a large enough effect in the repeat runs; inconclusive = weak or mixed curves; inactive = flat fitted curve, though single readings scatter.

Assay: Caspase-3/7 induction in HepG2 cells by small molecules, qHTS assay (AID 1346978); note: nearly all actives have a fitted effect of over 15% in size
Conditions: HepG2 caspase-3/7 activation, Caspase-Glo luminescence, 17 h; series mostly up to 92.4 µM; caspase activation: at the top concentration
Source text: National Center for Advancing Translational Sciences [NCATS] NIH Chemical Genomics Center [NCGC] U.S. Environmental Protection Agency [EPA] National Institutes of Environmental Health Sciences [NIEHS] National Toxicology Program [NTP] Assay overview: Apoptosis is a process of programmed cell death and plays a central role in the development of multicellular organisms. It is a highly regulated process and induces cell death by activating caspases, which are the members of cysteine aspartic acid-specific protease (caspase) family. Caspases involved in apoptosis are classified by their mechanism of action as initiator caspases (caspase-2, -8, -9 and -10) and executioner caspases (caspase-3, -6, and -7). Inhibition of apoptosis results in number of cancers, autoimmune diseases, inflammatory diseases and viral infection. To identify small molecule compounds that induce apoptosis, a homogeneous, luminescent Caspase-Glo 3/7 assay was used. Wild type HepG2 cells were used to screen Tox21 libraries for identifying caspase-3/7 activity inducers.
Assay Protocol Summary: HepG2 cells were dispensed at 2,000 per well in 5uL of culture medium into white solid bottom 1536-well plates (Corning Life Sciences, Corning, NY) using a Multidrop Combi (Thermo Scientific, Waltham, MA) dispenser. The assay plates were incubated at 37 C and 5% CO2 for 5hr, and then 23nL of compounds dissolved in DMSO and positive control were transferred using a Pintool station (Wako, San Diego, CA). The assay plates were incubated at 37C and 5% CO2 for 17hr. For caspase-3/7 activity read, 4uL of Caspase-Glo 3/7 reagent (Promega Corporation, Madison, WI) was added to each well of the assay plates using Flying Reagent Dispenser (FRD, Aurora Discovery, San Diego, CA) and incubated the assay plates at room temperature for 30min. The luminescence signal was quantified using a ViewLux plate reader (Perkin Elmer, Shelton, CT).
% is set by controls: 0 for no effect and ±100 for the full control effect; potency is the fitted concentration of half-maximal effect.

Structure (SMILES) | caspase activation | Potency
Cn1[nH]nnc1=S | -1.74% | –
O=CC(Br)(Br)Br | -11.9% | –
Cc1cc(N=Nc2ccccc2C)ccc1N | – | 1.37 µM (active) and 969 nM (active)
NC(=O)CCl | -0.854% | –
FC(Cl)(Cl)Cl | 0.0363% | –
C[CH2][Hg][N]1C(=O)C2C(C1=O)C1(Cl)C(Cl)=C(Cl)C2(Cl)C1(Cl)Cl (stereo not given) | -9.39% [at 19 µM] | –
[Cd+2].[Cl-].[Cl-] | – | inactive
CN(C)c1ccc(N=Nc2ccccc2)cc1 | -16.5% | –
Nc1ccccc1C(=O)Oc1ccc2ccccc2c1 | -0.589% | –
O=C1c2ccccc2C(=O)C1C(=O)C(c1ccccc1)c1ccc(Cl)cc1 (stereo not given) | -5.03% | –
CCOCCOC(C)=O | -2.41% | –
COS(=O)(=O)c1ccc(C)cc1 | -1.49% | –
COc1cccc(C(=O)CCN[C@@H](C)[C@H](O)c2ccccc2)c1 | -1.32% [at 42.5 µM] | –
CCOC(=O)C1(c2ccccc2)CCN(CCC(C#N)(c2ccccc2)c2ccccc2)CC1 | -2.21% [at 42.5 µM] | –
OC(Cc1ccccc1Cl)(Cn1cncn1)C1(Cl)CC1 (stereo not given) | -4.14% | –
CC(C)C1CCC(Cc2ccc(Cl)cc2)C1(O)Cn1cncn1 (stereo not given) | – | 67.9 µM (active)
O=C(O)c1cc[c]([Hg][Cl])cc1 | -8.73% | –
N#CNC#N | -1.1% | –
CN(C)C(=S)[S-].CN(C)C(=S)[S-].[Cu+2] | -18.7% [at 19 µM] | –
CC[C@H](C)[C@H]1O[C@]2(C=C[C@@H]1C)C[C@@H]1C[C@@H](C/C=C(\C)[C@@H](O[C@H]3C[C@H](OC)[C@@H](O[C@H]4C[C@H](OC)[C@@H](O)[C@H](C)O4)[C@H](C)O3)[C@@H](C)/C=C/C=C3\CO[C@@H]4[C@H](O)C(C)=C[C@@H](C(=O)O1)[C@]34O)O2 | – | 32.2 µM (active)

Structure (SMILES) | caspase activation | Potency
CCCCCCCCCCCCCCCCCCn1cc[n+](C)c1 | -10.3% | –
[Cl][Sn]([c]1ccccc1)([c]1ccccc1)[c]1ccccc1 | – | 1.46 µM (active)
COc1ccc(/C(=C/C(=O)N2CCOCC2)c2ccc(Cl)cc2)cc1OC | 0.0968% | –
C1CCC2CCCCC2C1 (stereo not given) | -0.544% | –
CCCCN(CCCC)C(=S)[S-].CCCCN(CCCC)C(=S)[S-].[Zn+2] | -17.9% | –
C[C@]12CC[C@H](O)C[C@H]1CC[C@@H]1[C@@H]2C[C@@H](O)[C@]2(C)[C@@H](C3=CC(=O)OC3)CC[C@]12O | -7.1% | –
O=[N+]([O-])c1ccc2ccc3cccc4ccc1c2c34 | -0.87% | –
Cc1ccc(OP(=O)(Oc2ccccc2)Oc2ccccc2)cc1 | -6.37% | –
CCOc1cc(C(C)(C)C)ccc1C1COC(c2c(F)cccc2F)=N1 (stereo not given) | -1.19% [at 42.5 µM] | –
ClC(Cl)=C(c1ccc(Cl)cc1)c1ccc(Cl)cc1 | – | inactive
CC(C)(C)c1cc([N+](=O)[O-])cc(C(C)(C)C)c1O | -3.08% | –
Oc1ccc2ccc3cccc4ccc1c2c34 | 2.47% | –
CC(=O)c1ccc(-c2ccccc2)cc1 | -10.4% | –
C[C@]12CC[C@H]3[C@@H](CCC4=CC(=O)CC[C@@]43C)[C@@H]1CC[C@@H]2O | 6.43% | –
C[C@@H]1O[C@@H](O[C@@H]2C=C3CC[C@@H]4[C@H](CC[C@]5(C)[C@@H](c6ccc(=O)oc6)CC[C@]45O)[C@@]3(C)CC2)[C@H](O)[C@H](O)[C@H]1O | 0.0999% [at 42.5 µM] | –
CC[C@H]1C[C@@H]2C[C@H]3c4[nH]c5ccc(OC)cc5c4CCN(C2)[C@@H]13 | 6.24% | –
O=[N+]([O-])c1c2ccccc2cc2ccccc12 | -3.13% | –
CC(=O)c1cc(C(C)(C)C)cc2c1CCC2(C)C | 11% | –
CC(=O)OC1(c2ccccc2)CCN(CCc2ccccc2)CC1 | 0.0724% | –
CC(O)C#N (stereo not given) | 0.411% | –
